# Measured values from the supplement of paper PMC10849652.
# The full data set covers some 8,800 targets. This sample favours those with a hit. About 0.5% of all pairs of compound and target were hits. A number with no mark means an inactive call.
# What was measured:
# Assay in all cases: log2 fold change, soluble protein after heating vs DMSO (PISA); higher = thermal stabilisation; K562 lysate, 10 uM; active = over 0.2 and 3.5 SD of the protein, either way, in both replicates (recomputed)
# lapatinib = compound: CS(=O)(=O)CCNCc1ccc(-c2ccc3ncnc(Nc4ccc(OCc5cccc(F)c5)c(Cl)c4)c3c2)o1 [lapatinib]
# In short: (§1)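 Following dounce homogenisation of K562 pellets in PBS pH 7.4 with 1 mM MgCl2, crude extract at 1 mg/mL protein was incubated for 30 min with 10 μM compound. Aliquots were then heated for 3 min over 48°C-58°C and pooled, NP-40 was added to 0.5% at 4°C, and soluble protein was recovered as the supernatant at 21,000xg for 90 min. Channel-sum-equalised TMTpro 16plex LC-MS/MS quantified this protein. Each value, from duplicates, is a log-two fold change in thermal stability relative to solvent controls.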
# pictilisib = compound: CS(=O)(=O)N1CCN(Cc2cc3nc(-c4cccc5[nH]ncc45)nc(N4CCOCC4)c3s2)CC1 [pictilisib]
# In short: as §1
# crizotinib = compound: C[C@@H](Oc1cc(-c2cnn(C3CCNCC3)c2)cnc1N)c1c(Cl)ccc(F)c1Cl [crizotinib]
# In short: as §1
# [1] = compound: C[C@H](C1=CC=C(C=C1)C(=O)NC2=C3C=CNC3=NC=C2)N
# In short: as §1
# duvelisib = compound: C[C@H](Nc1ncnc2nc[nH]c12)c1cc2cccc(Cl)c2c(=O)n1-c1ccccc1 [duvelisib]
# In short: as §1
# gandotinib = compound: Cc1cc(Nc2cc(CN3CCOCC3)c3nc(C)c(Cc4ccc(Cl)cc4F)n3n2)n[nH]1 [gandotinib]
# In short: as §1
# tozasertib = compound: Cc1cc(Nc2cc(N3CCN(C)CC3)nc(Sc3ccc(NC(=O)C4CC4)cc3)n2)n[nH]1 [tozasertib]
# In short: as §1
# doramapimod = compound: Cc1ccc(-n2nc(C(C)(C)C)cc2NC(=O)Nc2ccc(OCCN3CCOCC3)c3ccccc23)cc1 [doramapimod]
# In short: as §1
# bafetinib = compound: Cc1ccc(NC(=O)c2ccc(CN3CC[C@H](N(C)C)C3)c(C(F)(F)F)c2)cc1Nc1nccc(-c2cncnc2)n1 [bafetinib]
# In short: as §1
# [2] = compound: Cc1cccc(CC(=O)N2CCc3c2ccc(-c2cn(C)c4ncnc(N)c24)c3F)n1
# In short: as §1
# nilotinib = compound: Cc1cn(-c2cc(NC(=O)c3ccc(C)c(Nc4nccc(-c5cccnc5)n4)c3)cc(C(F)(F)F)c2)cn1 [nilotinib]
# In short: as §1
# [3] = compound: Cc1nc(Nc2n[nH]c3c2CN(C(=O)N[C@H](CN(C)C)c2ccccc2)C3(C)C)c2sccc2n1
# In short: as §1
# dasatinib = compound: Cc1nc(Nc2ncc(C(=O)Nc3c(C)cccc3Cl)s2)cc(N2CCN(CCO)CC2)n1 [dasatinib]
# In short: as §1
# [4] = compound: Cc1ncc(-c2ccnc(Nc3ccc(S(C)(=O)=O)cc3)n2)n1C(C)C
# In short: as §1
# [5] = compound: Cn1cc(-c2ccc3c(c2)CCN3C(=O)Cc2cccc(C(F)(F)F)c2)c2c(N)ncnc21
# In short: as §1
# quisinostat = compound: Cn1cc(CNCC2CCN(c3ncc(C(=O)NO)cn3)CC2)c2ccccc21 [quisinostat]
# In short: as §1
# tipifarnib = compound: Cn1cncc1[C@@](N)(c1ccc(Cl)cc1)c1ccc2c(c1)c(-c1cccc(Cl)c1)cc(=O)n2C [tipifarnib]
# In short: as §1
# [6] = compound: NC(=O)Nc1cc(-c2cccc(F)c2)sc1C(=O)N[C@H]1CCCNC1
# In short: as §1
# [7] = compound: NC(=O)c1cnc(N[C@@H]2CCCC[C@@H]2N)nc1Nc1cccc(-n2nccn2)c1
# In short: as §1
# [8] = compound: NC1(c2ccc(-c3nc4ccn5c(=O)[nH]nc5c4cc3-c3ccccc3)cc2)CCC1
# In short: as §1
# Chain of UniProt P31040 (P31040 whole entry, looked up): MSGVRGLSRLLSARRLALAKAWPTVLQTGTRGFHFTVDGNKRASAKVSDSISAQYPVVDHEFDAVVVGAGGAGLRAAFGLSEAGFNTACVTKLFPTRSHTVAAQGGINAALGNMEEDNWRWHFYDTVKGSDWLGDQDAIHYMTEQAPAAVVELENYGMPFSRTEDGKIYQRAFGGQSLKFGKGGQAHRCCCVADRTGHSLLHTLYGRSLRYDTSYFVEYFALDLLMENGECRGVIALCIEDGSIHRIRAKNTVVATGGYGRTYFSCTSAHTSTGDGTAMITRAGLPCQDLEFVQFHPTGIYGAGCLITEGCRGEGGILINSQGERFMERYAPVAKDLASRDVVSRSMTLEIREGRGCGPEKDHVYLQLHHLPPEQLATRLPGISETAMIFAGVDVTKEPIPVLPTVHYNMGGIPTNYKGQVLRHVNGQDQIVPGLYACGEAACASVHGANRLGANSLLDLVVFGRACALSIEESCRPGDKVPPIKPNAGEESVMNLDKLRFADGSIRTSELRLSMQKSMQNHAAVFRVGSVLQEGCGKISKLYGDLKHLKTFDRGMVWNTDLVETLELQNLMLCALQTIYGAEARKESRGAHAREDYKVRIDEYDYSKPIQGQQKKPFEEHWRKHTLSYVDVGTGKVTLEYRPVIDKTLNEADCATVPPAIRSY
# Chain of UniProt Q14644 (Q14644 whole entry, looked up): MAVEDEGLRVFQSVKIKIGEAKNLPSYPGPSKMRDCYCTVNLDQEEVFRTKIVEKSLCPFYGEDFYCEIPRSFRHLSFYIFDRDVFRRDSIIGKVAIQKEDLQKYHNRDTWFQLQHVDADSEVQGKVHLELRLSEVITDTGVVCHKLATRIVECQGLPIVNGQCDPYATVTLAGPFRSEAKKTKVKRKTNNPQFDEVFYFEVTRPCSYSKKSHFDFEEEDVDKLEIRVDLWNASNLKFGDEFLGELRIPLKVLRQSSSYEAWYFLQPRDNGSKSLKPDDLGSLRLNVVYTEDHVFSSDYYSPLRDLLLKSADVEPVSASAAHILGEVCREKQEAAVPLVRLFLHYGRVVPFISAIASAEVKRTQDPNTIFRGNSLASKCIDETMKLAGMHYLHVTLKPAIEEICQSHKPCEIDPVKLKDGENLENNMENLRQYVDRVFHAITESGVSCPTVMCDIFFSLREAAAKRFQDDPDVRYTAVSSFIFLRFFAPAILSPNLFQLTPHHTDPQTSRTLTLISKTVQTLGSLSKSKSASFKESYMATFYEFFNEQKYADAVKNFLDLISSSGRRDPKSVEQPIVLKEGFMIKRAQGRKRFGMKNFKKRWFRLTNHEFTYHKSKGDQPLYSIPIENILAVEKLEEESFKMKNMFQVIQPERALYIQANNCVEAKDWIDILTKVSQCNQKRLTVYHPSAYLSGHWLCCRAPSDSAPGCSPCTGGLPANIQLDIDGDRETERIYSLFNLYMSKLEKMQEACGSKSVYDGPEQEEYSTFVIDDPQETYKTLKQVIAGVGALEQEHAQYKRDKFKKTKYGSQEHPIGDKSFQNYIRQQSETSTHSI
# Chain of UniProt Q9BRS2 (Q9BRS2 whole entry, looked up): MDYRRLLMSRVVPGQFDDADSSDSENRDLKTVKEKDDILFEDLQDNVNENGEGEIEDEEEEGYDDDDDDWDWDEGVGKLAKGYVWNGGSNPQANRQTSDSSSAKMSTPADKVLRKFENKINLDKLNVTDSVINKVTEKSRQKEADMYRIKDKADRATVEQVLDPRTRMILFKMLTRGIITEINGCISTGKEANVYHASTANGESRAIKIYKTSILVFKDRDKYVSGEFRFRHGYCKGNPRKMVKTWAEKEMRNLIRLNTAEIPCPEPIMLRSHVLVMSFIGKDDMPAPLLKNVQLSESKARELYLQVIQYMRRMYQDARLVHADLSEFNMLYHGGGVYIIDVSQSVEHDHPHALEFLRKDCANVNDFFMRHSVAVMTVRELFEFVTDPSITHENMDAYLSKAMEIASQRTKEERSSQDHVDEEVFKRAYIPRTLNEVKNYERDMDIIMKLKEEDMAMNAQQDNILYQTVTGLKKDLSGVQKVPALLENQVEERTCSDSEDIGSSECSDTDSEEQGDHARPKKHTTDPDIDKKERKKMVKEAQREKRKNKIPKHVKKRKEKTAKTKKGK
# Chain of UniProt P38159 (P38159 whole entry, looked up): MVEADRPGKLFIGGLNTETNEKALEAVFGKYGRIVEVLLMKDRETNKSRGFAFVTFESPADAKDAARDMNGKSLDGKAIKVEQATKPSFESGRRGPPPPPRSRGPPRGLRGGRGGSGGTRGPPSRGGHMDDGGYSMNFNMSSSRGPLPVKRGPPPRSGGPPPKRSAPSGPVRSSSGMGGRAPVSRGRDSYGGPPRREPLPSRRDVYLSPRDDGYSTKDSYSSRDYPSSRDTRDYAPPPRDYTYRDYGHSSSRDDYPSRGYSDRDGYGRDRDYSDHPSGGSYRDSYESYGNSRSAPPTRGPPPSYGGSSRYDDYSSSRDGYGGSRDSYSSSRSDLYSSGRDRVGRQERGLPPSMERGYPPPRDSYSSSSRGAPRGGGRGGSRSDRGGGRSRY
# Chain of UniProt O60518 (O60518 whole entry, looked up): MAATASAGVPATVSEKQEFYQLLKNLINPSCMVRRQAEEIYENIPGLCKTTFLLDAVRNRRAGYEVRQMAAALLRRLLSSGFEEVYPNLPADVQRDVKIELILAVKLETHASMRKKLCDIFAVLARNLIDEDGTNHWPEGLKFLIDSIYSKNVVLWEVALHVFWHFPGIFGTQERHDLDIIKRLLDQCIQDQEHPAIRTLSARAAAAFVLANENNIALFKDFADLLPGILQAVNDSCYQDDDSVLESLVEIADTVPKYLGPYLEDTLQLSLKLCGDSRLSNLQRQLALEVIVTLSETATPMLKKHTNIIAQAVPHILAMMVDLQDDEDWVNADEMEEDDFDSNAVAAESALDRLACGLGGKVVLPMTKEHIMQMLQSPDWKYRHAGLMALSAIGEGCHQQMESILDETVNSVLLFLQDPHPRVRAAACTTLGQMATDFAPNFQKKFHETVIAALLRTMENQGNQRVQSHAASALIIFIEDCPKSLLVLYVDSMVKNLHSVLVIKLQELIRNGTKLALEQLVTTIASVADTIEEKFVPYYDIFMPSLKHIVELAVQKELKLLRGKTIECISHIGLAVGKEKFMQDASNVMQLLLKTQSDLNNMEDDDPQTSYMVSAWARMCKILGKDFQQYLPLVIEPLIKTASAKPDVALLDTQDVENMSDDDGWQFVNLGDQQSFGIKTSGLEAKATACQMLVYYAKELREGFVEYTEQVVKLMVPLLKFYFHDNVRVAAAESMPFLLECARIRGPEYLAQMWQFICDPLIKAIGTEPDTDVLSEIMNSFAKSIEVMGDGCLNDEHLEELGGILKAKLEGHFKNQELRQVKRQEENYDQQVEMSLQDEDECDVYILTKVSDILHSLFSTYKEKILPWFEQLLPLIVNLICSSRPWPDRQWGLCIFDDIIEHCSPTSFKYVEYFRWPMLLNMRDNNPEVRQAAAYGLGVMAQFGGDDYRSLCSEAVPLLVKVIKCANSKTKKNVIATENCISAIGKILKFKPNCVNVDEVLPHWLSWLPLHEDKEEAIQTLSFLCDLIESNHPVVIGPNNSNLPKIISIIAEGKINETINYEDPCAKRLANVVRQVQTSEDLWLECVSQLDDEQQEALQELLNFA
# Chain of UniProt P61586 (P61586 whole entry, looked up): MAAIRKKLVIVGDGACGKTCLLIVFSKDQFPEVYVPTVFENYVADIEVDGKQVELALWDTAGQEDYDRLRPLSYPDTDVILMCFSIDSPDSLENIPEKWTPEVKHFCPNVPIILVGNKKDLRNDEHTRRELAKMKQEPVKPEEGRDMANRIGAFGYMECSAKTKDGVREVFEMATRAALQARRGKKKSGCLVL
# Chain of UniProt O75446 (O75446 whole entry, looked up): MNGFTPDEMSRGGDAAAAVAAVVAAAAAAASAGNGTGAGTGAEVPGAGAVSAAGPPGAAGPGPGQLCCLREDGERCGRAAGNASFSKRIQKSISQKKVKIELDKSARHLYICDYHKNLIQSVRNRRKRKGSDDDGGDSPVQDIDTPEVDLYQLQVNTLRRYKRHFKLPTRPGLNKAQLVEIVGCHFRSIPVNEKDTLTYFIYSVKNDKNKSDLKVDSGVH
# Chain of UniProt P61224 (P61224 whole entry, looked up): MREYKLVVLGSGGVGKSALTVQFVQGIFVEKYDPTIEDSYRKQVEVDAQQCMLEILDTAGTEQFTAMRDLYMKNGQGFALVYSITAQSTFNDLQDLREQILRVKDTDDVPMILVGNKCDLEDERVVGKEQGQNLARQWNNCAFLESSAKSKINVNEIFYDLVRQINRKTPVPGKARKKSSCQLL
# Chain of UniProt Q04864 (Q04864 whole entry, looked up): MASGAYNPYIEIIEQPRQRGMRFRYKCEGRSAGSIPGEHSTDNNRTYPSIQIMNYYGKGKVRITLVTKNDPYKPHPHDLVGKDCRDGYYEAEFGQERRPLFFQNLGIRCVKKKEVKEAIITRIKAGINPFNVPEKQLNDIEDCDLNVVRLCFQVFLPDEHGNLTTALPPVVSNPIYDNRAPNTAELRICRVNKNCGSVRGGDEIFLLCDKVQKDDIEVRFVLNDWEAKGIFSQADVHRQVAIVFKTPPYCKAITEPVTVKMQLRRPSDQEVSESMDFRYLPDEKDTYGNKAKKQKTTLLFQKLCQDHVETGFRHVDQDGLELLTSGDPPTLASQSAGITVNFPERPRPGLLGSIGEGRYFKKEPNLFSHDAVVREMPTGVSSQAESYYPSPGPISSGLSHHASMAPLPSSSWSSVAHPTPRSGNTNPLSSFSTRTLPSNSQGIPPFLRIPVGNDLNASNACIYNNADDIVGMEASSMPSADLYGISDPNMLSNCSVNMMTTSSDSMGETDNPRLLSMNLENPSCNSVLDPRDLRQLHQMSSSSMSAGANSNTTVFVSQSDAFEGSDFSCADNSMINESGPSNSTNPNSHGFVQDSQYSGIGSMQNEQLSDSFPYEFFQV
# Chain of UniProt Q9Y6B6 (Q9Y6B6 whole entry, looked up): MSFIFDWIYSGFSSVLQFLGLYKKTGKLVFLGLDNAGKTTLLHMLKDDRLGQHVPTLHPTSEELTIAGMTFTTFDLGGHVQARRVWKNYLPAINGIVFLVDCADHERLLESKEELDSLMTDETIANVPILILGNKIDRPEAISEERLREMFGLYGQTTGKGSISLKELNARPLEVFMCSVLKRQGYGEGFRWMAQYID
Target,log2 fold change (lapatinib),log2 fold change (pictilisib),log2 fold change (crizotinib),log2 fold change [1],log2 fold change (duvelisib),log2 fold change (gandotinib),log2 fold change (tozasertib),log2 fold change (doramapimod),log2 fold change (bafetinib),log2 fold change [2],log2 fold change (nilotinib),log2 fold change [3],log2 fold change (dasatinib),log2 fold change [4],log2 fold change [5],log2 fold change (quisinostat),log2 fold change (tipifarnib),log2 fold change [6],log2 fold change [7],log2 fold change [8]
RASA3 (UniProt Q14644),0.08,-0.044,-0.061,-0.049,0.103,-0.026,-0.017,-0.005,-0.198,0.005,0.065,-0.014,-0.144,0.039,0.109,0.062,0.009,0.011,0.012,0.089
RBMX (UniProt P38159),0.002,0.012,0.022,0.011,0.033,-0.003,0.013,0.008,0.068,0.022,0.034,-0.079,-0.029,-0.052,-0.007,0.042,0.005,0.014,0.033,-0.021
SAMHD1 (UniProt Q9Y3Z3),0.02,-0.071,-0.033,-0.038,0.013,-0.029,0.032,-0.005,-0.071,0.028,-0.006,0.008,-0.026,0.013,0.066,-0.02,0.03,0.054,0.046,0.004
RNF113A (UniProt O15541),0.012,0.021,0.024,-0.072,-0.009,0.068,0.002,0.016,0,0.034,0.003,-0.004,-0.015,0.007,0.04,0.063,-0.019,-0.068,-0.005,-0.002
RIOK1 (UniProt Q9BRS2),-0.044,0.197,-0.015,0.92 (active),0.037,-0.138,0.008,0.025,-0.056,-0.134,-0.018,0.06,-0.018,0.072,0.008,-0.007,0.003,-0.012,-0.033,-0.072
RPLP0P6 (UniProt Q8NHW5),0.003,0.033,-0.013,0.014,0.016,-0.013,-0.005,0.001,0.274 (active),0.034,0.01,-0.027,0.018,0.001,0.026,-0.049,-0.02,0.002,0.005,-0.016
RANBP6 (UniProt O60518),-0.007,-0.005,-0.125,-0.067,0.019,-0.01,0.012,0.039,0.016,0.148,0.039,-0.036,-0.002,-0.071,0.049,-0.063,-0.072,0.055,0.062,-0.06
SAR1B (UniProt Q9Y6B6),0.122,0.036,-0.056,-0.031,0.004,0.44 (active),-0.005,0.578 (active),-0.079,0.08,0.202,0.101,0.047,-0.013,-0.038,0.028,-0.217,-0.02,-0.092,-0.016
REL isoform 2 (UniProt Q04864),0.014,0.005,-0.025,0.32 (active),0.001,0.074,0.052,0.023,-0.04,-0.072,0.009,-0.032,-0.015,-0.041,0.056,-0.005,0.014,0.005,-0.009,-0.017
RAP1B (UniProt P61224),0.009,-0.006,0.008,0.215 (active),-0.045,-0.036,0,0.017,0.17,-0.021,0.032,0,0.045,0.027,-0.002,-0.007,-0.034,-0.007,-0.029,-0.025
RNF123 (UniProt Q5XPI4),-0.013,-0.029,-0.015,-0.04,-0.068,-0.122,0.029,0.039,-0.002,0.011,0.012,-0.013,-0.059,0.022,0.054,-0.046,-0.006,0.04,0.019,0.01
SDHA (UniProt P31040),0.004,-0.011,-0.008,-0.004,0.013,0.03,0.006,0.024,0.026,-0.017,0.035,0.009,0.016,0.004,-0.033,-0.022,-0.034,-0.037,-0.013,0.007
SAP30 (UniProt O75446),-0.064,-0.036,0.044,0.042,0.004,-0.036,-0.056,0.013,-0.073,0.012,0.104,-0.464 (active),-0.063,-0.124,0.012,-0.111,-0.026,0.037,-0.035,
RAP1GAP isoform 4 (UniProt P47736),-0.019,-0.018,-0.044,0.044,-0.032,-0.044,-0.009,-0.001,-0.069,0.007,-0.002,-0.015,0,0.017,0.028,-0.046,-0.013,0.029,-0.021,-0.034
"RAPGEF2, A0A2R8YGD3",-0.014,0.015,0.024,-0.431 (active),0.018,0.038,0.014,-0.039,-0.171,0.266,-0.032,0.027,0.052,-0.036,0.008,-0.018,-0.017,0.054,-0.02,0.024
RHOA (UniProt P61586),0.009,0.314,0.035,0.345 (active),-0.023,-0.058,-0.092,-0.036,0.08,-0.138,-0.08,0.104,0.017,-0.008,-0.013,0.167,-0.021,-0.004,0.008,-0.062
